Shown are actives, neighbours in structure and some others; about 12% of the full set was active somewhere.
PI5P4K alpha inh: inhibitors of human PI5P4K alpha; P48426; PI5P4Kalpha enzyme, ADP-Glo luminescence, 60 min; active compounds read low; max response, %; 1.2% of 330,000 active; active = max response of -50% or lower; inconclusive = between -30% and -50%; inactive = -30% or higher; note: value at the top dose of about 77 µM
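Compounds were pin-transferred onto PI5P4Kalpha and substrate in HEPES pH 7.4 buffer with EGTA, CHAPS and 5% DMSO. ATP (5 microM final) started the reaction, which ran 60 minutes at room temperature before ADP-Glo detection.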
G9a inh: blocks human histone lysine methyltransferase G9a. Potency, µM (doses to about 102 µM), most hits filed as inhibitors. 8.8% of 350,000 active. G9a H3K9 monomethylation, AlphaScreen, 2 h. Q96KQ7. AID 504332; note: nearly all actives have a fitted effect of over 75% in size
Target sequence (Q96KQ7 913-1193 limits assumed): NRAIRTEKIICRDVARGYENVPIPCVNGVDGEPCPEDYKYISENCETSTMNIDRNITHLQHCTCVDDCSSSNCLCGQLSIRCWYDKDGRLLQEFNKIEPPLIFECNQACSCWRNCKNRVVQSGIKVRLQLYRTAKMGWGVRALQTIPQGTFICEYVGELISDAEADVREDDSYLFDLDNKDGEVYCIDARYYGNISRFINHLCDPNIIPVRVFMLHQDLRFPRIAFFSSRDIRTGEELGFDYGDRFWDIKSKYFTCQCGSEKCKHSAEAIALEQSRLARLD
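Quantitative HTS format: methyltransferase activity on a biotin-tagged H3K9 peptide is measured by AlphaScreen, using a rabbit anti-monomethyl-H3K9 antibody with streptavidin donor and anti-IgG acceptor beads. Final levels are 20 nM enzyme, 500 nM peptide, 20 uM SAM; 2 h RT.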
PLK1 PBD inh: blocks phosphopeptide binding to human PLK1 polo-box domain. Plk1 PBD binding of FITC phosphopeptide, fluorescence polarization. Potency, µM, actives largely listed as inhibitors. 2.8% of 360,000 active; note: series mostly up to about 57 µM; nearly all actives have a fitted effect of over 65% in size
HP1b chromo inh: blocks HP1-beta chromodomain binding to methylated histone tails | P83916 | AlphaScreen HP1-beta / biotin-H3K9me3 peptide binding | Potency, µM (titrated, usually from 114 µM), hits mostly inhibitors | 0.56% of 390,000 active; note: nearly all actives have a fitted effect of over 70% in size
Target sequence (P83916 whole entry, looked up): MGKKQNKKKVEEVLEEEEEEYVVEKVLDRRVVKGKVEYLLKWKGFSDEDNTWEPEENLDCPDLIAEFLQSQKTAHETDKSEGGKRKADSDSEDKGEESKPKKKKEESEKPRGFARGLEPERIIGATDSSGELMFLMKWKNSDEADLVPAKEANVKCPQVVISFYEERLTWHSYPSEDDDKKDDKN
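HP1-beta protein (50 nM final) preincubated 30 min at room temperature with biotinylated H3(1-18)K9me3 peptide (50 nM) in PBS pH 7.4, 0.01% Tween-20, then compound added for 30 min. AlphaScreen streptavidin donor/nickel chelate acceptor beads (10 ug/mL final), 30 min dark, luminescence read.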
BAZ2B inh: BAZ2B (human) inhibition; AlphaScreen BAZ2B-H3K14Ac peptide displacement; AID 504333; 4.4% of 360,000 active; Q9UIF8; Potency, µM (top dose mostly 114 µM), hits mostly inhibitors; note: nearly all actives have a fitted effect of over 60% in size
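In this displacement format the biotinylated H3(5-23) peptide acetylated at Lys14 serves as ligand at 50 nM, with BAZ2B at 50 nM in PBS pH 7.4 containing 0.01% Tween-20. Donor and acceptor beads are 10 ug/mL final.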
JMJD2A Tudor inh: blocks the human JMJD2A Tudor domain. AlphaScreen JMJD2A-Tudor / H3K4me3 peptide binding. Potency, µM (doses to about 114 µM), most hits filed as inhibitors. 4.4% of 390,000 active; note: nearly all actives have a fitted effect of over 50% in size
Each line names hits and unclear results; the compound was inactive in the other large screens. Unless noted, calls come from the whole dose curve; as a rule, active = well fitted curve in the direction sought with a large enough effect; inconclusive = small, poorly fitted or top-dose-only effect, or another doubt; inactive = no such curve, though single readings can be large; an effect the other way counts as inactive or inconclusive.

O=C1C=CC(=O)N1c1ccc(Sc2ccc([N+](=O)[O-])cc2)cc1	G9a inh 8.9µM, BAZ2B inh inconclusive (no result: PI5P4K alpha inh, PLK1 PBD inh, HP1b chromo inh, JMJD2A Tudor inh)
Cc1cc(=O)n(Cc2ccccc2)c(O)c1C#N	BAZ2B inh inconclusive
O=C(Nc1nccs1)c1ccccn1	G9a inh inconclusive, JMJD2A Tudor inh 79µM (no result: BAZ2B inh)
CC(=O)Nc1ccc(S(=O)(=O)NNC(=O)COc2cccc(C)c2)cc1	G9a inh 6.3µM, PLK1 PBD inh 24µM, JMJD2A Tudor inh 50µM
O=C(Nc1ccc2c(c1)CCCN2C(=O)c1cccs1)c1ccccc1Cl	none (no result: PI5P4K alpha inh, PLK1 PBD inh)
Cc1ccc(NC(=O)CC2SC(=NC3CCCCC3)NC2=O)cc1 (stereo not drawn)	G9a inh 89µM
CCN(C(=O)Cn1cnc2onc(-c3ccc(F)cc3)c2c1=O)c1ccc(OC)cc1	none (no result: PI5P4K alpha inh, PLK1 PBD inh)
CCOc1ccc(NC(=O)CSC2=Nc3ccccc3C3=NC(CC(=O)NCc4ccc5c(c4)OCO5)C(=O)N23)cc1 (stereo not drawn)	none (no result: PI5P4K alpha inh, PLK1 PBD inh)
S=c1[nH]nc(-c2ccco2)n1/N=C/c1ccc(Cl)cc1	G9a inh 1.3µM, PLK1 PBD inh inconclusive, HP1b chromo inh inconclusive, BAZ2B inh inconclusive, JMJD2A Tudor inh 40µM
CCOc1ccccc1C=C1SC(=S)NC1=O	PI5P4K alpha inh -66, PLK1 PBD inh inconclusive, HP1b chromo inh inconclusive, JMJD2A Tudor inh inconclusive (no result: G9a inh, BAZ2B inh)
CC(=O)c1ccc(-n2c(CCC(=O)O)ccc2-c2ccc(Cl)cc2)cc1	G9a inh 40µM, BAZ2B inh inconclusive
CC1(C)CC(=O)C(C(C#Cc2ccccc2)C2=C(O)CC(C)(C)CC2=O)=C(O)C1	G9a inh 12.6µM, PLK1 PBD inh 4.23µM, BAZ2B inh inconclusive (no result: PI5P4K alpha inh)
CN1C[C@@H]2[C@@H]3C(=O)N(C)C(=O)[C@@H]3[C@](C)(C1=O)N2C(=O)c1ccccc1	none (no result: G9a inh, BAZ2B inh)
Cc1cc(N)ccc1-n1c(C)ccc1C	G9a inh 14µM, JMJD2A Tudor inh inconclusive
O=C(O)COc1ccccc1C1C2C(=O)N(c3ccc(F)cc3)C(=O)C2ON1c1ccccc1 (stereo not drawn)	PLK1 PBD inh 27µM
CCCn1c(N)c(N(CCOC)C(=O)CSCC(=O)Nc2cccc(C)c2)c(=O)[nH]c1=O	G9a inh 50µM
Oc1nc(Nc2ccc(Cl)cc2Cl)sc1/C=C1\C=Nc2ccccc21	PI5P4K alpha inh -57, G9a inh 4.5µM, HP1b chromo inh inconclusive, BAZ2B inh inconclusive, JMJD2A Tudor inh inconclusive
COc1ccc(N2CC(C(=O)Nc3nnc(SCc4cccnc4)s3)CC2=O)cc1 (stereo not drawn)	PI5P4K alpha inh inconclusive, G9a inh 50µM
CN(CC(=O)Nc1ccc(Cl)cc1)S(=O)(=O)c1cccc2cccnc12	G9a inh 45µM
Oc1c(N=Nc2ccccn2)ccc2ccccc12	HP1b chromo inh 5µM, BAZ2B inh 3.2µM, JMJD2A Tudor inh 2.8µM
NC(=O)NC(=O)CC1S/C(=N/N=C/c2ccccc2)NC1=O (stereo not drawn)	none
Nc1c(C(=O)c2ccccc2)sc2nsc(SCCN3CCOCC3)c12	none (no result: G9a inh)
COc1ccc(C(C[N+](=O)[O-])c2c(C)[nH]c3ccccc23)cc1OC (stereo not drawn)	BAZ2B inh inconclusive, JMJD2A Tudor inh inconclusive
CN1C(=O)C2(OCC(CO)([N+](=O)[O-])CO2)c2ccccc21 (stereo not drawn)	none
O=C1CCN2C=Nc3cccc4ccc1c2c34	PLK1 PBD inh 3.8µM
CCCCC(=O)NC1=C(C(=O)OC)SCC1	G9a inh 4.5µM, BAZ2B inh inconclusive, JMJD2A Tudor inh inconclusive
CC1(C(=O)Nc2cccc(NS(C)(=O)=O)c2)CCN1CCc1ccccc1 (stereo not drawn)	none (no result: G9a inh, HP1b chromo inh, BAZ2B inh, JMJD2A Tudor inh)
Cc1ccc(SCc2[nH]nc3c2C2(C(=O)Nc4ccc(F)cc42)C(C#N)=C(N)O3)cc1 (stereo not drawn)	none
N#Cc1ccc(C(=O)CN2CCN(c3ccccc3)CC2)cc1	G9a inh 28.2µM
CC1=C(C(=O)N2CCOCC2)C(c2ccc(C)cc2)NC(=S)N1 (stereo not drawn)	G9a inh 40µM
COc1ccc(C2Nc3ccccc3C(=O)N2CCO)cc1COc1ccc(NC(C)=O)cc1 (stereo not drawn)	JMJD2A Tudor inh 79µM (no result: PI5P4K alpha inh, G9a inh, PLK1 PBD inh, HP1b chromo inh, BAZ2B inh)
Cc1ccc(S(=O)(=O)Nc2ccc(F)cc2)cc1C(=O)N1CCOCC1	none (no result: G9a inh, BAZ2B inh)
COc1cc(OC)c(NC(=O)c2c(N3CCCC3=O)c3cc(C)ccc3n2C)cc1Cl	none (no result: PI5P4K alpha inh, PLK1 PBD inh)
Oc1ccc(C(c2nnnn2C2CCCCC2)N2CCOCC2)cc1 (stereo not drawn)	G9a inh 22µM, BAZ2B inh inconclusive
COc1cccc(CN2CCNC(=O)C2CC(=O)NC2Cc3ccccc3C2)c1 (stereo not drawn)	G9a inh 44.7µM, BAZ2B inh inconclusive
COC(=O)CS(=O)(=O)c1cccc2cccnc12	PLK1 PBD inh 30µM
